Reference: PubChem BioAssay (NCI)
Compounds without any hit were thinned out: in the full panel of roughly 83,000, 20% have a hit.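 Testing used 96-well plates and a 48-hour single-concentration exposure. Example: -40 means 40% of the starting cells died.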 A number with no mark means an inactive call. Active and inactive are the calls of the source. How the source made its calls: active means growth percent below 10; inactive means the rest.

Key:
Experiment in all cases: NCI-60 one-dose screen, 48 h (100 = growth as untreated, 0 = no growth, -100 = all killed)
Conditions in all cases: 10 µM
SR leukemia = system: SR leukemia
RPMI-8226 leukemia = system: RPMI-8226 leukemia
OVCAR-8 ovarian = system: OVCAR-8 ovarian
OVCAR-5 ovarian = system: OVCAR-5 ovarian
OVCAR-4 ovarian = system: OVCAR-4 ovarian
SK-OV-3 ovarian = system: SK-OV-3 ovarian
IGROV1 ovarian = system: IGROV1 ovarian
OVCAR-3 ovarian = system: OVCAR-3 ovarian
HS 578T breast = system: HS 578T breast
NCI/ADR-RES ovarian = system: NCI/ADR-RES ovarian
T-47D breast = system: T-47D breast
BT-549 breast = system: BT-549 breast
MDA-MB-435 melanoma = system: MDA-MB-435 melanoma
SW-620 colon = system: SW-620 colon
MCF7 breast = system: MCF7 breast
HCT-116 colon = system: HCT-116 colon
HCC-2998 colon = system: HCC-2998 colon
KM12 colon = system: KM12 colon

SMILES | growth (SR leukemia) | growth (RPMI-8226 leukemia) | growth (OVCAR-8 ovarian) | growth (OVCAR-5 ovarian) [%] | growth (OVCAR-4 ovarian) | growth (SK-OV-3 ovarian) | growth (IGROV1 ovarian) | growth (OVCAR-3 ovarian) | growth (HS 578T breast) | growth (NCI/ADR-RES ovarian) [%] | growth (T-47D breast) | growth (BT-549 breast) | growth (MDA-MB-435 melanoma) | growth (SW-620 colon) [%] | growth (MCF7 breast) | growth (HCT-116 colon) | growth (HCC-2998 colon) | growth (KM12 colon)
CC1=CSC2=NC(c3ccc(Cl)c(Cl)c3)=CC(c3ccc(Cl)cc3)N12 (stereo not drawn) | 0.606% (active) | 82.3% | 29.1% | 91.8 | 62.5% | -19.9% (active) | -52% (active) | 18% | -1.12% (active) | 92.9 | 21.3% | 7.99% (active) | 10.4% | 26.4 | 54.3% | 3.71% (active) | 100% | 56.8%
Cc1c(C(=O)N[C@H](CO)Cc2ccccc2)[nH]c2ccc(Cl)cc2c1=O | 81.4% | 92.3% | 96.6% | 112 | 108% | 99.8% | 106% | 111% | 102% | 108 | 89.9% | 107% | 89.3% | 101 | 92.7% | 97.4% | 94.4% | 106%
COc1ccc(C2C=C(c3ccc(OC)c(OC)c3)N=C3SC=CN32)c(Br)c1 (stereo not drawn) | -14.8% (active) | -12.4% (active) | 66.2% | 102 | 62.5% | 101% | 69.8% | 56.9% | 90.4% | 78.2 | 54.7% | 62.5% | 5.29% (active) | 13.4 | 12.7% | -78.2% (active) | 95% | 31.5%
Cc1ccccc1C1=N[C@@H](Cc2ccccc2)C(=O)c2c(nc3ccccn23)N1 | 122% | 98.4% | 92.8% | 101 | 98.7% | 111% | 108% | 108% | 102% | 95.6 | 104% | 96.9% | 98.8% | 103 | 84.9% | 86.9% | 99.9% | 108%
COc1ccc(OC)c([N+](=O)[O-])c1C=O | 37.2% | 75.1% | 97.8% | 107 | 105% | 101% | 101% | 101% | 89.6% | 113 | 56.5% | 117% | 101% | 65.1 | 38.2% | 50.7% | 110% | 95.8%
CC(C)(C)c1ccc(OCCCCCCN2CCNCC2)cc1 | -8.37% (active) | 0.146% (active) | 89.7% | 82.2 | 72% | 86.4% | 80.8% | 82.1% | 72.4% | 79.7 | 34.8% | 58.7% | 68.3% | 45.9 | 17.5% | 8.35% (active) | -47.1% (active) | 51.1%
Cc1ccccc1[P+](Cc1ccccc1)(c1ccccc1)c1ccccc1 | 2.45% (active) | -27% (active) | 10% | 52 | 8.97% (active) | 43.7% | 14.3% | 26.4% | 54.4% | 104 | -3.4% (active) | 10.3% | 1% (active) | 30 | 10.4% | 12.7% | 16.5% | 8.7% (active)
CC(C)/C=N/NC(N)=S | 51.9% | 60.4% | 62.9% | 78.7 | 46.1% | 110% | 34% | 53% | 90.7% | 75 | 45.6% | 105% | 86.4% | 76.4 | 8.48% (active) | 8.16% (active) | 96.4% | 112%
COc1cc(C2CC(=O)Nc3c2c(C)nn3-c2nc3ccccc3[nH]2)cc(OC)c1O (stereo not drawn) | 9.39% (active) | 83.5% | 19.9% | 112 | 63.8% | 2.53% (active) | 28.2% | 20.9% | 8.42% (active) | 80.6 | 83.5% | 46.2% | 23% | 45.7 | 56.9% | 68.4% | 88.9% | 45.7%
COc1cc2nc(Sc3sc(N)nc3C)n(-c3ccc(Oc4ccccc4)cc3)c(=O)c2cc1OC | -43.4% (active) | 67.6% | 85% | 106 | 50.7% | 114% | 107% | 93.5% | 88.5% | 75.2 | 77.3% | 71.3% | 93.3% | 81.2 | 74.4% | 47.4% | 80.4% | 93.5%
COc1ccc(C2C=C(c3ccc(Cl)cc3)N=C3SC=CN32)c(Br)c1 (stereo not drawn) | 59.2% | 52.3% | 67.3% | 98.2 | 80.9% | 117% | 98.1% | 60.5% | 94.8% | 89.9 | 71.8% | 96.7% | 69.2% | 91.3 | 75.3% | 54% | 86.9% | 62.3%
CCCCCCOc1ccc(/C=C/C(=O)c2ccc(B(O)O)cc2)cc1 | 48.4% | 46.2% | 81.2% | 77.3 | 64.6% | 87.3% | 64.7% | 97.1% | 60.3% | 77.4 | 73.9% | 35.2% | 77.1% | 96.8 | 57.5% | 55.6% | 95.6% | 85.4%
CC(C)C(C)C(N)C(=O)O (stereo not drawn) | 93.7% | 99.6% | 105% | 114 | 115% | 96% | 101% | 111% | 117% | 107 | 102% | 90.7% | 105% | 110 | 92.9% | 94.5% | 101% | 103%
c1ccc(COCC[P+](c2ccccc2)(c2ccccc2)c2ccccc2)cc1 | -15.6% (active) | -30.3% (active) | 3.8% (active) | 24.2 | 6.56% (active) | -0.443% (active) | -8.1% (active) | 3.01% (active) | 32.9% | 81.8 | 12% | 5.25% (active) | -0.102% (active) | 14 | 4.89% (active) | 5.42% (active) | 6.68% (active) | 6.34% (active)
Nc1nc2c(ncn2C2OC3COP(=O)(O)OC4C(COP(=O)(O)OC2C3O)OC(n2cnc3c(N)ncnc32)C4O)c(=O)[nH]1 (stereo not drawn) | 57.8% | 99.4% | 102% | 103 | 105% | 87.3% | 109% | 107% | 105% | 102 | 84.4% | 90% | 105% | 107 | 109% | 94% | 99.3% | 104%
COc1cccc(C(=O)N(c2ccc(F)c(F)c2)C(C(=O)NC(C)(C)C)c2cc3c(C)cc(C)cc3nc2Cl)c1 (stereo not drawn) | 67.6% | 42.9% | 84.1% | 86.5 | 48.7% | 75.5% | 77.2% | 60.3% | 79.8% | 73.2 | 46.6% | 90.7% | 63.2% | 78.6 | 45.6% | 34.8% | 88.3% | 60.2%
